{
  "source": "PubChem BioAssay AID2796",
  "about": "(The Scripps Research Institute Molecular Screening Center, 2010)",
  "note": "Screen size: about 320,000 compounds; about 8,000 (2.5%) were called active. Many of the other results were omitted from the sample, so actives are more common in it than they were. A number with no mark means an inactive call. Rule as the data show it: active = activation above about 47%; inactive = the rest.",
  "data": [
    {"biological_target": "Aryl hydrocarbon receptor (Homo sapiens) (UniProt P35869)", "sequence (P35869 whole entry, looked up)": "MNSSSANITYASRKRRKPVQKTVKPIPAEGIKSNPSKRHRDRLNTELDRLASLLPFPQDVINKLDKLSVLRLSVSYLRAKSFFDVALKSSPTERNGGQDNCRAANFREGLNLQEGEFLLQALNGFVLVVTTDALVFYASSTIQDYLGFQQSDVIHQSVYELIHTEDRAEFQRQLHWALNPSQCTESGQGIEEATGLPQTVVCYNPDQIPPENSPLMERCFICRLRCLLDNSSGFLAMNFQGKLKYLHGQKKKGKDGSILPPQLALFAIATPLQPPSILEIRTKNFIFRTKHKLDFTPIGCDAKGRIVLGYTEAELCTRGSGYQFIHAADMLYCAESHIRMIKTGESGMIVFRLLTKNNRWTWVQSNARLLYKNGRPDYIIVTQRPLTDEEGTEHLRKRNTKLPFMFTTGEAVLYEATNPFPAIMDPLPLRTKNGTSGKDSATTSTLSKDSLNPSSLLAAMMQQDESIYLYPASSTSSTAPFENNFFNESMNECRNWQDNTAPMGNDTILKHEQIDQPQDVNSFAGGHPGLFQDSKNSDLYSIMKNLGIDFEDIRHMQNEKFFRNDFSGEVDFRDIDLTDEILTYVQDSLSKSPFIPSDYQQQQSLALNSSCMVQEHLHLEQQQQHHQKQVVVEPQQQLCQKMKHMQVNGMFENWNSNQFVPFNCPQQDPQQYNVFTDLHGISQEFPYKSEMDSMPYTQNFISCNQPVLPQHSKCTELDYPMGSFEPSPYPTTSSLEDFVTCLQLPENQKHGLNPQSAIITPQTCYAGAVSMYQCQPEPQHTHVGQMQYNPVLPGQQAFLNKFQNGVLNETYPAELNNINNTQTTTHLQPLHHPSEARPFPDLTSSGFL", "assay": "AHR activators, primary screen, cell-based, luminescence, luciferase reporter, human (AID 2796);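 also: 0% = vehicle wells and 100% = reference agonist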", "settings": "AHR-responsive luciferase reporter cells, at 5 µM, hits give high values", "values": [
      {"smiles": "CCOC(=O)C1=C(C)OC(N)=C(C(=O)OC)C12C(=O)Nc1ccc(Br)cc12", "note": "(stereo not given)", "activation": "57% (active)"},
      {"smiles": "CCOC(=O)C(O)(c1ccc(N=Cc2ccccc2O)c(C)c1)C(F)(F)F", "note": "(stereo not given)", "activation": "-2.72%"},
      {"smiles": "COC(=O)CN1C(=O)C2(C(C(=O)OC)=C(N)Oc3ccccc32)C2=C1CC(C)(C)CC2=O", "note": "(stereo not given)", "activation": "2.04%"},
      {"smiles": "CN(C)CCN(CC1CCCN(Cc2ccccc2F)C1)C(=O)Cc1ccc(F)c(F)c1", "note": "(stereo not given)", "activation": "-0.87%"},
      {"smiles": "Nc1ccc(C(=O)N/N=C2/CN3CCC2CC3)cc1", "activation": "3.27%"},
      {"smiles": "c1ccc(CCN2CCC3(CC2)OCCO3)cc1", "activation": "-0.2%"},
      {"smiles": "CCOC(=O)CC1=C(C(=O)OCC)C2(C(=O)N1)C(C(=O)OC)=C(N)Oc1ccccc12", "note": "(stereo not given)", "activation": "10%"},
      {"smiles": "CC1(C)C(c2ccccc2)=NC(c2cccnc2)=[N+]1[O-]", "activation": "1.07%"},
      {"smiles": "COc1cc2nc(N3CCN(C(=O)[C@@H]4CCCO4)CC3)nc(N)c2cc1OC", "activation": "5.62%"},
      {"smiles": "COc1ccc2c(c1O)-c1cccc3c1[C@@H](C2)N(C)CC3", "activation": "64.4% (active)"},
      {"smiles": "O=C(NC(c1ccc(Cl)cc1)P(=O)(Oc1ccccc1)Oc1ccccc1)OCc1ccccc1", "note": "(stereo not given)", "activation": "1.2%"},
      {"smiles": "COc1c(O)ccc2c1-c1c3c(cc4c1C(C2)N(C)CC4)OCO3", "note": "(stereo not given)", "activation": "4.84%"},
      {"smiles": "N[C@@H](Cc1c[nH]c2ccccc12)c1nnc(SCc2c(F)cccc2Cl)o1", "activation": "60.4% (active)"},
      {"smiles": "COC1=CC=C2[C@H]3Cc4ccc(OC)c5c4[C@@]2(CCN3C)C1O5", "note": "(stereo not given in full)", "activation": "-1.46%"},
      {"smiles": "COc1ccc(NC(=O)c2cn(CCC#N)nc2-c2ccc([N+](=O)[O-])cc2)cc1", "activation": "0%"}
    ]}
  ]
}
